From PubChem BioAssay AID1347074 (Center for Chemical Genomics, University of Michigan, 2019)
Out of some 47,000 compounds screened, about 2,800 (6%) were called active. This excerpt belongs to a sample that is enriched for actives. Unmarked numbers belong to inactive results. Cut-off read from the data, not from the text of the source: active = z-score above about 3 (passing the limit was not always enough); inactive = the rest.

Biological target: Endoribonuclease Dicer (Homo sapiens) (UniProt Q9UPY3)
Sequence (Q9UPY3 whole entry, looked up): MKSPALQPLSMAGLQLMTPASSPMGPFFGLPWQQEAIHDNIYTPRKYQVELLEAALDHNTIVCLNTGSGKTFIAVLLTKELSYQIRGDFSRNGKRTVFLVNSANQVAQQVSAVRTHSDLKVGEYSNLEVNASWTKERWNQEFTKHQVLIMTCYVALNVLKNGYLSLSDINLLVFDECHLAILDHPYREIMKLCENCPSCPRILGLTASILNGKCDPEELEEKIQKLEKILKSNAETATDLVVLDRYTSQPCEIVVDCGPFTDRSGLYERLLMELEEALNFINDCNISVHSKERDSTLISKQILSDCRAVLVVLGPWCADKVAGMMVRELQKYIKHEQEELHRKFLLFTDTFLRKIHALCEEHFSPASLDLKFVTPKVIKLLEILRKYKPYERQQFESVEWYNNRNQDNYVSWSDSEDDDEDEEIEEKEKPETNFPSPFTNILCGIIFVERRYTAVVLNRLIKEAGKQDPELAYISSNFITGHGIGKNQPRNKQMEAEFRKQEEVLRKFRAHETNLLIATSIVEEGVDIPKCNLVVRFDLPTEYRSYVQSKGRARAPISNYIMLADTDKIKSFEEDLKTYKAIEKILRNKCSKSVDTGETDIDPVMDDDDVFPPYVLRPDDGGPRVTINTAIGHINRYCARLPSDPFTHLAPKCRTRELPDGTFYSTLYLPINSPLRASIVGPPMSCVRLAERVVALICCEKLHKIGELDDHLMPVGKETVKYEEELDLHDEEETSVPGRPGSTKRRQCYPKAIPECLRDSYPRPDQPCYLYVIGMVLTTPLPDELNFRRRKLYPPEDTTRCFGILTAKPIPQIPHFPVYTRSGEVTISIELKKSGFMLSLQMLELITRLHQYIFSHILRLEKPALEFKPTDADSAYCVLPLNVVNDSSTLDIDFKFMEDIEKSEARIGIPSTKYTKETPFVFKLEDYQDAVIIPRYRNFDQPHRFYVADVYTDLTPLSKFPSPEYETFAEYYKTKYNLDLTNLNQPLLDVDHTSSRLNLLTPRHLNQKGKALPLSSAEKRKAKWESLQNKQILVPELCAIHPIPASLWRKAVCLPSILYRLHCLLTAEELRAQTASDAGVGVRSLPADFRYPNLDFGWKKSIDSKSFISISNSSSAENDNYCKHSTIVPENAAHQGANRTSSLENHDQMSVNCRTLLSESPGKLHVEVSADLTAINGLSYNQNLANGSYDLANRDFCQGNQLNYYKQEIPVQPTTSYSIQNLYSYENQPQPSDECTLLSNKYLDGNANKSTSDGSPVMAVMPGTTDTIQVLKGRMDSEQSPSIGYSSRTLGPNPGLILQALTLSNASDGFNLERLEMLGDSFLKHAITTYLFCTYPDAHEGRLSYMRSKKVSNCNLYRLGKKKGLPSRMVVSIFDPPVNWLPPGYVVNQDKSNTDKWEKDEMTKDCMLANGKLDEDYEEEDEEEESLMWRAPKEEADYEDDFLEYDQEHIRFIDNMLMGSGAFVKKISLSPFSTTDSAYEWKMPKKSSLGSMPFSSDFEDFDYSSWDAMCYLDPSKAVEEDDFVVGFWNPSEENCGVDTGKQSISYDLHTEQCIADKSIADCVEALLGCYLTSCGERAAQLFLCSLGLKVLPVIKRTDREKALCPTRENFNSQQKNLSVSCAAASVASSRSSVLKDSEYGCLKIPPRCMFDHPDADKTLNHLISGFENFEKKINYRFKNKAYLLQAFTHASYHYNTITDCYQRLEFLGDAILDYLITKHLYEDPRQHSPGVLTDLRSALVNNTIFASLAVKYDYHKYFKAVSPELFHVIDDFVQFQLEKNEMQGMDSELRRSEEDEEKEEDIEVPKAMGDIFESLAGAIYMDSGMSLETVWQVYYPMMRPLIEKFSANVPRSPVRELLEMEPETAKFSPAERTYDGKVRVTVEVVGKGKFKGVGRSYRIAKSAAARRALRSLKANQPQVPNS
Experiment: inhibitors of Dicer pre-microRNA processing, primary screen, biochemical, cat-ELCCA, chemiluminescence (AID 1347074);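 note: plate controls were vehicle for no effect and no enzyme for full effect; higher signal means more uncleaved substrate so more Dicer inhibition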
Conditions: cat-ELCCA pre-miR-21 Dicer processing, at 25 µM, active compounds read high

Question: How did the z-score turn out when `CCOc1c(Br)cc(CNCCc2c[nH]c3ccccc23)cc1OC` was run?
Answer: 6.45 (active)

Question: How did the z-score turn out when `CN(C)C(=O)Oc1nnc(SCCS(=O)(=O)c2ccc(F)cc2)n1C1CC1` was run?
Answer: -1.56

Question: For `Cc1cccc(-c2nc(C)cc(OC(=O)N(C)C)n2)c1`, which z-score is on record?
Answer: -0.47

Question: Which z-score does the source give for `Fc1ccccc1CN1CCN(Cc2ccc3c(c2)OCO3)CC1` here?
Answer: -0.5

Question: How did the z-score turn out when `CC[N+]1(C)CCCC(OC(=O)C(O)(c2ccccc2)c2ccccc2)C1` (stereo not given) was run?
Answer: -0.07
